From PubChem BioAssay (NCI) come the findings set out here.

The panel holds about 83,000 compounds, 20% with a hit somewhere; the sample as a whole holds those more often.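 Values shown are percent growth following 48 h exposure of cells in 96-well plates to a single concentration of compound; below 10 was considered active.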 A number with no mark means an inactive call. Calls of active or inactive are those of the source.

Holding throughout (test): NCI-60 one-dose screen, 48 h (100 = growth as untreated, 0 = no growth, -100 = all killed)
Holding throughout (conditions): 10 µM unless noted

Test [1] concerns SR leukemia.
The subject of test [2] is RPMI-8226 leukemia.
Test [3] relates to OVCAR-8 ovarian.
Test [4] concerns OVCAR-5 ovarian.
In test [5] the test system is OVCAR-4 ovarian.
The test system of test [6] is SK-OV-3 ovarian.
Test [7] concerns OVCAR-3 ovarian.
Test [8] has as its system NCI/ADR-RES ovarian.
For test [9], the system named is T-47D breast.
In test [10] the test system is BT-549 breast.
Test [11] relates to MDA-MB-435 melanoma.
Test [12] deals with MCF7 breast.
Test [13] has as its system HCT-116 colon.
The test system of test [14] is HCC-2998 colon.
Test [15] has as its system KM12 colon.
The test system of test [16] is MDA-MB-468 breast.
Test [17] concerns IGROV1 ovarian.
In test [18] the test system is HS 578T breast.
The test system of test [19] is SW-620 colon.

In the case of `CSc1ccc(NC(=O)c2ccc3nnn(/C(C#N)=C/c4ccccn4)c3c2)cc1`, the growth is -6.85% (active) in test [1]; -32.6% (active) in test [2]; -60.6% (active) in test [3]; -78.6% (active) in test [4]; -97.4% (active) in test [5]; 25.5% in test [6]. Further, the growth is -70.7% (active) in [7]; -83.9% (active) in test [8]; -73.4% (active) in test [9]; -70.4% (active) in [10]; -78.4% (active) in test [11]; -71.3% (active) in test [12]. The growth in test [13] is 0.694% (active); in [14] it was -70.6% (active); in test [15], -70.4% (active); in [16], -71.3% (active).
With `COc1ccc2[nH]cc(-c3nnc(N)nc3-c3c[nH]c4ncc(Br)cc34)c2c1`, the growth in test [1] is 67.8%; in test [2] it was 76.8%; in [3], 82.5%; in test [5], 96.6%; in test [6], 76.2%; in test [17] it was 48.3%. The growth was 104% in [7]; 70.1% in test [18]; 97.9% in test [8]; 53.8% in [9]; 93% in test [10]; 88.8% in test [19]. For the same molecule, the growth in [12] was 62.2%; in test [13] it was 75.2%; in [14], 110%; in [15] it was 91.4%; in test [16] it was 79.9%.
As to `COc1ccc(/C=C/c2n(Cc3ccc4ccccc4c3)c3ccccc3[n+]2Cc2ccc3ccccc3c2)cc1`, the growth in [1] is -34.9% (active); in test [2], -48.5% (active); in [3], -75.2% (active); in [5], -65% (active); in test [6], -95.7% (active); in test [17] it was -76.2% (active). In addition, the growth was -82.8% (active) in [7]; -59.3% (active) in test [18]; -53.4% (active) in test [8]; -70.1% (active) in test [9]; -93.1% (active) in [10]; -96.2% (active) in test [19]. Besides, the growth in [12] was -71.3% (active); in test [13] it was -95.3% (active); in test [14], -84.3% (active); in test [15] it was -84.5% (active); in test [16] it was -83.9% (active).
In the case of `Cc1nc(Nc2ccccn2)sc1C(=O)CC(SCC(=O)Nc1ccc(Cl)cc1)c1ccccc1F` (configuration not stated), the growth is 12.6% in test [1]; 7.34% (active) in test [2]; -35.8% (active) in test [3]; 42.5% in [5]; 8.74% (active) in test [6]; 20.4% in test [17]. Further, the growth in test [7] is -13.5% (active); in test [18], 4.29% (active); in test [8] it was -18% (active); in test [9] it was -7.28% (active); in [10] it was 24.2%; in test [11], -60% (active). In addition, the growth is 2.15% (active) in [19]; 13.2% in [12]; 4.66% (active) in [13]; 17.2% in test [14]; -19.1% (active) in [15]; -22.1% (active) in [16].
Take `Cc1cc2c(cc1Cl)C(=O)/C(=C/c1ccccc1)O2`: the growth was 10.1% in test [1]; 26% in test [2]; -24.7% (active) in [3]; 9.29% (active) in [5]; 71.4% in [6]; -48.2% (active) in [17]. The growth in test [7] was 26.8%; in test [18], 21%; in test [8], -19.8% (active); in [9], -22.8% (active); in test [10], -3.52% (active); in test [11], 19.7%. The growth in test [19] was 33.9%; in test [12] it was 17.5%; in test [13], 18.1%; in test [14], 63.6%; in test [15] it was 17.8%; in [16] it was 0.644% (active).
For the molecule `COc1ccc(-c2nc3ccc(C(=O)NN4C(=O)c5ccc([N+](=O)[O-])cc5C4=O)cc3[nH]2)cc1`, the growth in test [1] was 89.1%; in test [2], 80.9%; in [3] it was 97.5%; in [5] it was 101%; in test [6], 94.8%; in test [17], 101%. The growth in test [7] was 115%; in [18], 104%; in [8] it was 102%; in test [9], 97%; in test [10], 105%; in test [11] it was 98.3%. Besides, the growth in test [19] was 101%; in test [12], 83%; in [13], 102%; in test [14] it was 108%; in test [15] it was 101%; in test [16], 89.7%.
Consider `COc1ccc(-c2nc(SC(C)C)nc(NCCc3c[nH]c4ccccc34)c2C#N)cc1`, for which the growth in test [1] was 2.63% (active); in [2], 16.3%; in test [3], 66.5%; in [5], 57.1%; in test [6], 72%; in [17] it was 94.3%. The growth in [7] is 63.8%; in test [18] it was 36.3%; in test [8] it was 32.5%; in test [9] it was 6.31% (active); in [10], 63%; in test [11], 53.4%. In addition, the growth was 32.9% in [19]; 7.2% (active) in test [12]; 7.04% (active) in test [13]; 32.5% in test [14]; 25.5% in test [15]; 30.1% in test [16].
`CC(C)(C)OC(=O)/C=C/c1cccc2c1C(=O)NC(C)(c1cc3cc(Cl)ccc3oc1=O)N2` (configuration not stated): the growth in [1] was 8.86% (active); in test [2] it was 1.99% (active); in test [3], 39.1%; in [5] it was 43.9%; in [6] it was 47.6%; in test [17] it was 44.7%. Further, the growth is 43.8% in test [7]; 65.1% in [18]; 25.4% in test [8]; -3.39% (active) in test [9]; 15.2% in [10]; 62.2% in test [11]. The growth in [19] was 55.7%; in test [12] it was 17.5%; in test [13], 31.5%; in [14], 52.9%; in [15], 19.9%; in test [16] it was 11.6%.
With `Brc1ccc(N/N=C/c2c[nH]c3ccc(Br)cc23)nc1`, the growth was -26.2% (active) in [1]; -17.2% (active) in test [2]; 3.48% (active) in test [3]; 19.6% in test [5]; -12.7% (active) in test [6]; -25.6% (active) in test [17]. Moreover, the growth in test [7] was -2.41% (active); in test [18], -17.2% (active); in test [8] it was -24.5% (active); in test [9], 1.46% (active); in [10] it was -22.6% (active); in test [11], -25% (active). Moreover, the growth in [19] is -71.3% (active); in test [13], -72.9% (active); in test [14] it was -94% (active); in test [15], -57% (active); in test [16] it was -63.5% (active).
